PubChem BioAssay

What was measured:
[1] = system: Botulinum neurotoxin type F light chain protease (Clostridium botulinum); experiment: Clostridium botulinum type F light chain protease inhibitors, microsphere substrate cleavage, validation (AID 588459); settings: multiplex microsphere protease substrate cleavage assay, flow cytometry; at 10 µM; stronger effect = higher value
[2] = target: Botulinum neurotoxin type A (Clostridium botulinum) (UniProt P0DPI0); experiment: BoNT/A light chain protease inhibitors, biochemical, multiplex microsphere flow cytometry, validation set (AID 588460); settings: at 10 µM, stronger effect = higher value
[3] = target: Lethal factor (Bacillus anthracis) (UniProt P15917); experiment: Bacillus anthracis lethal factor inhibition, microsphere flow cytometry protease assay, validation at 10 µM (AID 588461); settings: multiplex microsphere protease cleavage assay, stronger effect = higher value

Measured: inhibition

Sequence of Lethal factor (Bacillus anthracis) (P15917 whole entry, looked up): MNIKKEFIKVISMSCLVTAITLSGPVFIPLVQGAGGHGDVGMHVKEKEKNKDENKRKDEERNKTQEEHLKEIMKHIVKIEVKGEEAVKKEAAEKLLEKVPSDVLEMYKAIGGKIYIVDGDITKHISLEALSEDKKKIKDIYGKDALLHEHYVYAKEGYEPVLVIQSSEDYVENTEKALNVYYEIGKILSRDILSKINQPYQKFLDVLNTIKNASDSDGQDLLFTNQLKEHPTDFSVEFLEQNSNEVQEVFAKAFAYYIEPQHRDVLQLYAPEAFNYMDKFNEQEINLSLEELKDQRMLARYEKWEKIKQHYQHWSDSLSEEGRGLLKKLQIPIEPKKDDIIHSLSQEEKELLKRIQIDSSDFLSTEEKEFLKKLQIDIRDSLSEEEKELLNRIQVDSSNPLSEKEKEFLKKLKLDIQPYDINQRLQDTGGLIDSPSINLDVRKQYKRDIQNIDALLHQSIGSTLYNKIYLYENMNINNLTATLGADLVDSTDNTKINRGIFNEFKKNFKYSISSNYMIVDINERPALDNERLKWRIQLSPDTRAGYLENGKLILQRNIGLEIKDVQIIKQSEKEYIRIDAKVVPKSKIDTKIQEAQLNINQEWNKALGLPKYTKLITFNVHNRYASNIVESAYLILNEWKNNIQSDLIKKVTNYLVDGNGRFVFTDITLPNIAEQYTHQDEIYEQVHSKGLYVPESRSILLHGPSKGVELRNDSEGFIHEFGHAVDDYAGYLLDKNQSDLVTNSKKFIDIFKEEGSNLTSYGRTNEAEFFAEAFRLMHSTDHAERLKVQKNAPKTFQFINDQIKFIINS
Sequence of Botulinum neurotoxin type A (Clostridium botulinum) (P0DPI0 whole entry, looked up): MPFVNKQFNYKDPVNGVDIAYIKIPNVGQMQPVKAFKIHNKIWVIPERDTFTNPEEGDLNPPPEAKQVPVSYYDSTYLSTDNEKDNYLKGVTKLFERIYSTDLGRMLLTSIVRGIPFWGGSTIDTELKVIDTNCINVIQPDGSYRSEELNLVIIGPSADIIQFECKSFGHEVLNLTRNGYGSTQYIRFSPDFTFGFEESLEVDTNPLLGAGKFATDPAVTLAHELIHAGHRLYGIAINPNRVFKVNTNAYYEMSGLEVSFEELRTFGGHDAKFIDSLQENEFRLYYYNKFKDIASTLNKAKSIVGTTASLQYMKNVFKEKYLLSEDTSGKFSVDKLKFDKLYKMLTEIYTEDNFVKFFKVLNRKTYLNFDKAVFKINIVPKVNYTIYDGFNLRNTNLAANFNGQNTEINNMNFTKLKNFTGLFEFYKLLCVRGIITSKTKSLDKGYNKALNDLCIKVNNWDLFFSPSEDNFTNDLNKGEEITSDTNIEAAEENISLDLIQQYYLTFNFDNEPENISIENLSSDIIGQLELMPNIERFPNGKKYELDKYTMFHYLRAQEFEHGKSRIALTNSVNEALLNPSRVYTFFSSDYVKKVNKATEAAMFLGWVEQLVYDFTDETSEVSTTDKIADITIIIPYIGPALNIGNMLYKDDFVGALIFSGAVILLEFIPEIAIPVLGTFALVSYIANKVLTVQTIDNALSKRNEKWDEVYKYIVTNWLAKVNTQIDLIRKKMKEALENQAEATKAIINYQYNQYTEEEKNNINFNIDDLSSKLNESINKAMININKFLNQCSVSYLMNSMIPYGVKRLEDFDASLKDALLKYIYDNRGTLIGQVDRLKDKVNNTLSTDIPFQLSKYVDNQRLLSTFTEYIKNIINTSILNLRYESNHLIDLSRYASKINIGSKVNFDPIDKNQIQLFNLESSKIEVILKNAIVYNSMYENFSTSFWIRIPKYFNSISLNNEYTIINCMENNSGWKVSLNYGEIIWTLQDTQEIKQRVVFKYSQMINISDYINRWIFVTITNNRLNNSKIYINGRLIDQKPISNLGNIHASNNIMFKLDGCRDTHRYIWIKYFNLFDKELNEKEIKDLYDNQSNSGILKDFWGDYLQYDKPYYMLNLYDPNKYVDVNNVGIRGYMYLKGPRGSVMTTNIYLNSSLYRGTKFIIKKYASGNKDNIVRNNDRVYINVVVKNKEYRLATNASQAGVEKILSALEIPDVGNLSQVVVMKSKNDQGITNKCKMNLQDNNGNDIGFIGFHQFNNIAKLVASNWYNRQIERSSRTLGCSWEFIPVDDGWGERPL

Cc1nc(NC(CC(C)C)C(=O)O)c2nc(C)oc2n1 (centres undefined)
inactive: [1] 1.1% | [2] 1.1% | [3] -5.4%

CC(=O)Nc1c(I)c(NC(C)=O)c(I)c(C(=O)O)c1I
inactive: [1] -0.5% | [2] -1.9% | [3] 0.5%

Brc1c(NC2=NCCN2)ccc2nccnc12
inactive: [1] -5.6% | [2] -0.8% | [3] -2.9%

Oc1[nH]c2ccccc2c1C1=NCCCC1
inactive: [1] 3.8% | [2] -0.1% | [3] -8.7%

CC1(C)OC2OC(C(=O)N/N=C/c3ccccc3F)C3OC(C)(C)OC3C2O1 (centres undefined)
inactive: [1] 2.6% | [2] -1.3% | [3] -1.9%

O=c1oc2c(CN3CCCCC3)c(O)ccc2c2c1CCCCC2
inactive: [1] 4.3% | [2] 0.5% | [3] 1.1%

O=C(c1ccc(F)cc1)[C@@H]1[C@@H](C(=O)c2ccccc2)[C@@]2(C(=O)Nc3ccccc32)[C@H]2c3ccccc3C=CN12
inactive: [1] 4.8% | [2] 0.3% | [3] -3.6%

COc1ccc2cc(C(=O)Nc3ccc(S(N)(=O)=O)cc3)sc(=O)c2c1OC
inactive: [1] 4.2% | [2] 0.6% | [3] 1.5%

CC(C)COCC(CN(Cc1ccccc1)c1ccccc1)N1CCCC1 (centres undefined)
inactive: [1] 1.2% | [2] -1.8% | [3] -2%

O=C(O)c1cc(-c2ccccc2)nc2ccccc12
inactive: [1] -1.1% | [2] -0.1% | [3] -9.8%

OCCC1CN(Cc2nc(-c3ccccc3)cs2)CCN1Cc1ccc(F)cc1 (centres undefined)
inactive: [1] 3.5% | [2] 0.9% | [3] 8.5%

CC12CCC(C(=O)NCc3ccccn3)(OC1=O)C2(C)C (centres undefined)
inactive: [1] -1.4% | [2] -1.3% | [3] 3%

Cc1cccc2c(=O)n3c(nc12)CCCCC3
inactive: [1] 0.4% | [2] -1.4% | [3] -10.4%

CCn1cc(C(=O)O)c(=O)c2cnc(N3CCNCC3)nc21
inactive: [1] 0.1% | [2] 1% | [3] -7.3%

COc1ccc2oc(=O)c(C(=O)N3CCN(c4ccccc4)CC3)cc2c1
inactive: [1] -1% | [2] 0.2% | [3] 1.6%

COc1ccc(/C=C2\CC/C(=C\c3ccc(OC)c(OC)c3)C2=O)cc1OC
inactive: [1] 1.7% | [2] 0.1% | [3] -5.9%

CC1(C(=O)O)CCC(C(=O)NC2CCCCCC2)C1(C)C (centres undefined)
inactive: [1] -6.8% | [2] -1.2% | [3] -7.7%

Fc1cccc(Cc2noc(CN3CCN(c4cnccn4)CC3)n2)c1
inactive: [1] 3.7% | [2] -1.3% | [3] 0.5%

O=C(Nc1ccc(N2CCOCC2)cc1)c1ccc(-c2ccccc2[N+](=O)[O-])o1
inactive: [1] -2.6% | [2] -0.9% | [3] -10.4%

CC1CC(OC(=O)C(O)c2ccccc2)CC(C)(C)N1C (centres undefined)
inactive: [1] -2.4% | [2] -1.7% | [3] -6.1%

C[C@H](NC(=O)C1(c2ccccc2)CCN(C(=O)[C@H]2CSCN2C(=O)OC(C)(C)C)CC1)C(=O)O
inactive: [1] -0.9% | [2] -2% | [3] -10.5%

CCN(CCCCOC(=O)c1ccc(OC)c(OC)c1)C(C)Cc1ccc(OC)cc1 (centres undefined)
inactive: [1] -0.4% | [2] -2.7% | [3] -2.8%

O=c1cc(-c2ccccc2)oc2cc(OCc3ccccc3)cc(O)c12
inactive: [1] -0.8% | [2] -0.6% | [3] -4.8%

O=C1CN(O)C=C2N=c3ccccc3=C2N1c1ccc([N+](=O)[O-])cc1
inactive: [1] -2.6% | [2] -2.1% | [3] -4.4%

O=C(/C=C/c1ccccc1)c1ccccc1
inactive: [1] -1.7% | [2] -0.6% | [3] -0.6%

O=C(/C=C/c1ccc2c(c1)OCO2)c1ccccn1
inactive: [1] -2.7% | [2] -0.2% | [3] -2.8%

CCN(CC)CCOC(=O)C1(C2CCCCC2)CCCCC1
inactive: [1] 1.9% | [2] 1% | [3] -2.4%

CCOc1ccc(NC(=O)N[C@@H](CCSC)C(=O)OC)cc1
inactive: [1] -0.6% | [2] -1.8% | [3] -4.6%

Cc1ccc(C(=O)COC(=O)c2cccc(N3C(=O)c4c(C)nc5ccccc5c4C3=O)c2)cc1C
inactive: [1] -1.2% | [2] -1.1% | [3] -0.1%

Cc1ncc(CN2CCC(CO)(CCc3ccccc3)CC2)s1
inactive: [1] 1.3% | [2] 0.2% | [3] -3%

CCOC(=O)c1cccc(C(=O)OCC)n1
inactive: [1] 3.1% | [2] -0.6% | [3] -6.9%

CCN1C(=O)C(CC(=O)Nc2ccc(F)cc2)N(Cc2ccc3c(c2)OCO3)C1=S (centres undefined)
inactive: [1] -1.3% | [2] -0.3% | [3] -6.1%

CC(NCCc1ccc(O)cc1)C(O)c1ccc(O)cc1 (centres undefined)
inactive: [1] 1.6% | [2] -0.5% | [3] -3.1%

CC(C)C(=O)Nc1ccc2c3c(cccc13)CC2
inactive: [1] 1% | [2] 0.5% | [3] -3%

COc1ccc(CCN(C)CCCC(C#N)(c2cc(OC)c(OC)c(OC)c2)C(C)C)cc1OC (centres undefined)
inactive: [1] 5.3% | [2] 1.8% | [3] 6.4%

COc1ccc(-c2[nH]ncc2C=O)cc1OC
inactive: [1] -3.5% | [2] -0.8% | [3] -2.5%

COc1ccc(CNC(=O)c2cc3c(=O)n4ccccc4nc3n(Cc3cccnc3)c2=N)cc1
inactive: [1] -1.2% | [2] 0.4% | [3] -1.9%

CC12CCC(C(=O)N3CCCCC3)([C@H](Br)C1=O)C2(C)C (some centres undefined)
inactive: [1] -3.4% | [2] -1.3% | [3] 0.1%

COCCOC(=O)C1=C(C)NC(C)=C(C(=O)OC(C)C)C1c1cccc([N+](=O)[O-])c1 (centres undefined)
inactive: [1] -2.2% | [2] -0.7% | [3] -4.8%

COc1ccc(CN(CCN(C)C)c2ccccn2)cc1
inactive: [1] 0.8% | [2] 1.3% | [3] -14.9%

COc1cc(CNCCc2ccccc2F)ccc1OCC(=O)N1CCCCC1
inactive: [1] 5.4% | [2] -0.1% | [3] 1%

COC(=O)C1=C(C)NC(C)=C(C(=O)OC)C1c1ccccc1[N+](=O)[O-]
inactive: [1] 5.8% | [2] 2.2% | [3] 2%

O=C(/C=C/c1ccc2c(c1)OCO2)NCc1ccc(F)cc1
inactive: [1] -14.5% | [2] -2.4% | [3] -3.4%

O=C(NCCC(c1ccccc1)c1ccco1)c1cccs1 (centres undefined)
inactive: [1] 3.1% | [2] -2.7% | [3] 3%

COc1ccc(CCN=CC2=C(O)CC(C)(C)CC2=O)cc1
inactive: [1] 1.2% | [2] -0.7% | [3] -4.5%

CCCCOc1ccc(C(=O)CCN2CCCCC2)cc1
inactive: [1] 3.4% | [2] 1.8% | [3] -1.7%

Cc1csc(-c2coc3cc(O)cc(C)c3c2=O)n1
inactive: [1] 0.3% | [2] 1.7% | [3] 0.3%

Fc1ccc(C(c2ccc(F)cc2)N2CCN(C/C=C/c3ccccc3)CC2)cc1
inactive: [1] -5.9% | [2] -1.8% | [3] -5.7%

COc1ccc(C2C(C#N)=C(N)Oc3cc(C)[nH]c(=O)c32)c(OC)c1OC (centres undefined)
inactive: [1] 1.9% | [2] 0.1% | [3] 0.8%

CCOc1ccc2[nH]c3c(=O)n(CCc4ccc(OC)cc4)cnc3c2c1
inactive: [1] 1.7% | [2] 2% | [3] 0.2%

CCN(CCCCCN(C)C)Cc1cc2ccccc2o1
inactive: [1] 4.7% | [2] -1.1% | [3] 8.8%

COc1ccc(C2C3=C(OC(C)=O)c4ccccc4C3=Nc3c2c(=O)n(C)c(=O)n3C)cc1 (centres undefined)
inactive: [1] 4% | [2] 0.1% | [3] 2.9%

CC(NC(=O)c1ccc(N2CCNCC2)c([N+](=O)[O-])c1)C12CC3CC(CC(C3)C1)C2 (centres undefined)
inactive: [1] 0.1% | [2] -0.6% | [3] -5.2%

O=C(O)CCCCCN=C1CCc2ccccc2N1
inactive: [1] 1.6% | [2] -0.4% | [3] 0.8%

COc1ccc(CNC(=O)N[C@H](C(=O)O)C(C)C)cc1OC
inactive: [1] -0.7% | [2] -1.2% | [3] -8.3%

CCc1ccc(/C=C2\Oc3cc(OC(=O)N4CCOCC4)ccc3C2=O)cc1
inactive: [1] 0.7% | [2] -0.2% | [3] 0.7%

O=C(NCCNc1ccc(Cl)cc1[N+](=O)[O-])c1cccnc1
inactive: [1] 0.4% | [2] -1.2% | [3] 2%

COc1ccc(/C=C/C(=O)c2cc3cccc(OC)c3oc2=O)cc1
inactive: [1] 2.3% | [2] 2.8% | [3] 8.8%

CC(=Nc1ccccc1)C1=C(O)CCCC1=O
inactive: [1] -3.4% | [2] -0.9% | [3] -5.7%

CCCc1cc(C(N)=S)ccn1
inactive: [1] 1.8% | [2] 1.2% | [3] -7.7%

O=C(/C=C/c1ccc2c(c1)OCCCO2)c1ccc2ccccc2c1O
inactive: [1] 1.8% | [2] 1.1% | [3] -5.5%

CCOC(=O)c1c(C)oc2cc(Br)c(OC(C)C(=O)OCC)cc12 (centres undefined)
inactive: [1] -0.6% | [2] 0.5% | [3] -2.8%

CCOC(=O)C(=O)Nc1ccc(Oc2ccccc2)cc1
inactive: [1] 1.4% | [2] 0% | [3] 1.3%
